Screening results (PubChem)
mHTT-CaM PPI inh: disrupts binding of mutant huntingtin to calmodulin; P42858; AlphaScreen His-mHTT/GST-CaM binding, luminescence; inhibition, % at 15 µM; 190,000 tested, 3.6% active; AID 1671202;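 further: 0% = both proteins with DMSO and 100% = one protein alone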
Pf apPOL block: Pf-apPOL DNA polymerase inhibition; Recombinant Pf-apPOL, molecular beacon fluorescence, 1.5 h; inhibition, % at 10 µM; 210,000 tested, 0.25% active; AID 1794808
Starred values were filed as active, the others as inactive; ! = not active in a repeat. A selection: hits, their analogues and other compounds. The true share with any hit is near 3.5%. No stated cut-off is given here; in the data, active means inhibition above about 50%; inactive means the rest.

`Oc1ccc(N=Nc2ccccc2)c(O)c1` gave Pf apPOL block 36.2.
For O=C(NCCc1ccc(Cl)cc1)c1cc(-c2cccnc2)nc2ccccc12 the results were mHTT-CaM PPI inh 58.0* and Pf apPOL block -7.3.
`CCOc1ccc(-c2c(C#N)c(N)nc(SCC(=O)c3ccc(O)c(O)c3)c2C#N)cc1` gave mHTT-CaM PPI inh 69.0* and Pf apPOL block -8.0.
Screening OCCCn1c(-c2ccccc2)csc1=Nc1cccc(Cl)c1 returned mHTT-CaM PPI inh 92.0* and Pf apPOL block -4.8.
O=[N+]([O-])c1ccc(CSc2cccc3cccnc23)cc1 was read as mHTT-CaM PPI inh 63.0*! and Pf apPOL block -5.1.
CC1CCCN(C(=O)C2c3ccccc3Oc3ccccc32)C1 (stereo unspecified) was read as mHTT-CaM PPI inh -7.1 and Pf apPOL block -5.2.
For CCOc1cccc(N2C(=O)NC(=O)/C(=C\c3ccc(Oc4ccc([N+](=O)[O-])cn4)cc3)C2=O)c1 the results were mHTT-CaM PPI inh 50.0* and Pf apPOL block -6.9.
c1ccc2c3c([nH]c2c1)CCCCCC3 was read as Pf apPOL block -7.3.
`CCN(CC)S(=O)(=O)c1ccc2[nH]cc(C(=O)NCc3ccc(F)cc3)c(=O)c2c1` gave mHTT-CaM PPI inh 4.0 and Pf apPOL block -7.1.
Screening COc1cc(/C=C2\SC(=N)N(c3ccc(F)cc3)C2=O)ccc1O returned mHTT-CaM PPI inh 9.0 and Pf apPOL block 4.4.
`COC(=O)CN(Cc1cn(Cc2ccccc2)nn1)S(=O)(=O)c1ccccc1Br` gave mHTT-CaM PPI inh 29.6 and Pf apPOL block -5.3.
For Cc1ccc(Nc2nc(-c3ccc(F)cc3)cs2)cc1 the results were mHTT-CaM PPI inh 35.0 and Pf apPOL block -5.1.
COc1ccc(-c2csc(/C(C#N)=C/c3ccc(OC)o3)n2)cc1 was read as mHTT-CaM PPI inh 69.0* and Pf apPOL block -0.8.
For CCN1C(=O)/C(=C\c2nc3ccccc3c(=O)n2-c2ccccc2C)c2ccccc21 the results were mHTT-CaM PPI inh 63.0* and Pf apPOL block -1.9.
`Cc1ccc(C)c(N2CCN(C(=O)c3ccc(Cn4cncn4)cc3)CC2)c1` gave mHTT-CaM PPI inh 15.8 and Pf apPOL block -0.6.
`Cc1ccc(CNc2nnc(-c3nc(C4CC4)no3)c3ccccc23)cc1` gave mHTT-CaM PPI inh 13.4 and Pf apPOL block 0.8.
COc1ccc(-c2c(C#N)c(SCc3csc(C)n3)nc3c2C(=O)CC(C)(C)C3)cc1 was read as mHTT-CaM PPI inh 24.0 and Pf apPOL block -6.3.
Cn1nc(C(=O)NCc2ccc(Cl)cc2)c2c1CCN(C(=O)c1cccc(F)c1)C2 was read as mHTT-CaM PPI inh 31.3 and Pf apPOL block 2.1.
Screening COc1cc([N+](=O)[O-])cc(C=Nc2cccc(Cl)c2Cl)c1O returned mHTT-CaM PPI inh 10.0 and Pf apPOL block 8.0.
CC(=O)NC(c1ccccc1)c1cc(Cl)c2cccnc2c1O (stereo unspecified) was read as mHTT-CaM PPI inh 100.0* and Pf apPOL block 1.2.
For CCCC1CCC(C2=N/C(=C\c3ccc([N+](=O)[O-])cc3)C(=O)O2)CC1 (stereo unspecified) the results were mHTT-CaM PPI inh -1.0 and Pf apPOL block -5.4.
Screening CN(C)C(=S)SCc1nc(-c2ccc(Cl)cc2)no1 returned Pf apPOL block 6.6.
Screening CCN(Cc1ccccc1)S(=O)(=O)c1ccccc1Br returned mHTT-CaM PPI inh -61.3 and Pf apPOL block -3.0.
Screening Cc1ccc(-c2cc(=O)c3cc(NC(=O)C4CCCCC4)ccc3o2)cc1 returned mHTT-CaM PPI inh -2.7 and Pf apPOL block -1.6.
For O=C(CC1Sc2ccccc2NC1=O)Nc1ccc(C(F)(F)F)cc1 (stereo unspecified) the results were mHTT-CaM PPI inh 7.0 and Pf apPOL block -7.4.
CC(C)C[C@@H](CO)N1CCN(CCc2ccccc2)CCC1=O was read as mHTT-CaM PPI inh 8.5 and Pf apPOL block -0.9.
Screening CC(C)NC(=O)C1CCN(S(=O)(=O)c2ccc(Br)s2)CC1 returned mHTT-CaM PPI inh 0.0 and Pf apPOL block -3.9.
Cc1ccc(C=C2Oc3cc(OC(=O)c4cccc([N+](=O)[O-])c4)ccc3C2=O)o1 was read as mHTT-CaM PPI inh 3.9 and Pf apPOL block -2.5.
CC(=O)N1CCc2cn(CC(C)C)c3cccc(c23)C1 was read as mHTT-CaM PPI inh 43.7 and Pf apPOL block -2.4.
`CCN(CC)CCC(c1ccc2c(c1)OCO2)c1c(OC)cc(OC)c2c(C)cc(=O)oc12` (stereo unspecified) gave mHTT-CaM PPI inh 29.9 and Pf apPOL block -14.3.
`CCCN1C(=O)/C(=C\c2nc3ccccc3c(=O)[nH]2)c2cc(Br)ccc21` gave mHTT-CaM PPI inh 68.0* and Pf apPOL block 3.6.
Cc1ccn2c(=O)c(C3=Nc4ccccc4C3=O)c(O)nc2c1 was read as mHTT-CaM PPI inh -4.0 and Pf apPOL block -1.2.
CC(C)c1nnc2n1CCN(C(=O)c1ccc3[nH]ccc3c1)C2 was read as mHTT-CaM PPI inh 3.2 and Pf apPOL block 0.1.
`COc1ccccc1N1CCN(CC(O)COc2ccc(Cl)c(C)c2)CC1` (stereo unspecified) gave mHTT-CaM PPI inh 99.2* and Pf apPOL block 1.7.
Screening COc1ccc(NC(=O)CSC2=NC(=O)CC(C)=N2)cc1 returned mHTT-CaM PPI inh -1.0 and Pf apPOL block 76.0*.
CCC(C(=O)N1CCCN(c2ncccc2-c2nc(C3CC3)no2)CC1)c1ccccc1 (stereo unspecified) was read as mHTT-CaM PPI inh -7.1 and Pf apPOL block -5.8.
Screening Cc1ccc(C(=O)Nc2cccc(NC(=O)c3ccco3)c2)cc1Cl returned mHTT-CaM PPI inh 2.4 and Pf apPOL block 8.6.
Screening Cc1ccccc1C(=O)Nc1ccc(N2CCCCC2)cc1 returned mHTT-CaM PPI inh 3.3 and Pf apPOL block -4.2.
Screening COc1ccccc1-c1ccc(C=CC(=O)c2ccco2)o1 returned mHTT-CaM PPI inh 58.1* and Pf apPOL block -8.7.
`COC(=O)C12CCC(C)(C(O)C1)C2(C)C` (stereo unspecified) gave mHTT-CaM PPI inh -5.7 and Pf apPOL block -1.1.
`CN(C)c1ccc(NC(=O)Nc2ccc(OCc3ccccc3)cc2)cc1` gave Pf apPOL block -1.2.
Screening Cc1ccc(-c2cc(CN(C(=O)c3cccs3)C3CC3)no2)cc1C returned mHTT-CaM PPI inh -16.2 and Pf apPOL block 0.1.
`CCCc1nc2cccnc2n1C1CCN(C(=O)c2ccsc2)C1` (stereo unspecified) gave mHTT-CaM PPI inh -0.5 and Pf apPOL block 1.1.
COCCNC(=O)C1(C)CCC(=O)N1Cc1cccc(Cl)c1 (stereo unspecified) was read as mHTT-CaM PPI inh -4.5 and Pf apPOL block -5.6.
For O=C1c2ccccc2C(=O)c2c1cccc2S(=O)(=O)Nc1ccc(Cl)cc1 the results were mHTT-CaM PPI inh 70.0* and Pf apPOL block -2.9.
Screening Cn1nc(-c2nc(C3CC3)no2)c2c1CCN(C(=O)Nc1ccc(Cl)cc1)C2 returned mHTT-CaM PPI inh 62.7* and Pf apPOL block -7.9.
Screening COc1ccc(NCc2ccc(C)cc2C)cc1OC returned mHTT-CaM PPI inh 82.9* and Pf apPOL block 1.2.
For CCn1c(/C=C/c2ccccc2Cl)nc2ccccc2c1=O the results were mHTT-CaM PPI inh -1.2 and Pf apPOL block -7.7.
